# About 410 targets per protein were measured; listed, in parts, are those with the strongest signals and a random draw of the rest.
# B1: Mcg Light Chain Dimer (Homo sapiens), Q6PIK1 (protein)
# chain: MAGFPLLLTLLTHCAGSWGQSLLTQPPSVSGTPGQRVTISCSGSSSNIGINYVYWYQQIPGTAPKLLISTNDQRPSGVPDRFSGSKSGTSASLAIGGLRSEDEAHYYCAAWDDSMSGPGYAFGTGTKVTVLRQPKANPTVTLFPPSSEELQANKATLVCLISDFYPGAVTVAWKADGSPVKAGVETTKPSKQSNNKYAASSYLSLTPEQWKSHRSYSCQVTHEGSTVEKTVAPTECS
# B2: Factor H (Homo sapiens), P08603 (protein)
# chain: MRLLAKIICLMLWAICVAEDCNELPPRRNTEILTGSWSDQTYPEGTQAIYKCRPGYRSLGNVIMVCRKGEWVALNPLRKCQKRPCGHPGDTPFGTFTLTGGNVFEYGVKAVYTCNEGYQLLGEINYRECDTDGWTNDIPICEVVKCLPVTAPENGKIVSSAMEPDREYHFGQAVRFVCNSGYKIEGDEEMHCSDDGFWSKEKPKCVEISCKSPDVINGSPISQKIIYKENERFQYKCNMGYEYSERGDAVCTESGWRPLPSCEEKSCDNPYIPNGDYSPLRIKHRTGDEITYQCRNGFYPATRGNTAKCTSTGWIPAPRCTLKPCDYPDIKHGGLYHENMRRPYFPVAVGKYYSYYCDEHFETPSGSYWDHIHCTQDGWSPAVPCLRKCYFPYLENGYNQNYGRKFVQGKSIDVACHPGYALPKAQTTVTCMENGWSPTPRCIRVKTCSKSSIDIENGFISESQYTYALKEKAKYQCKLGYVTADGETSGSITCGKDGWSAQPTCIKSCDIPVFMNARTKNDFTWFKLNDTLDYECHDGYESNTGSTTGSIVCGYNGWSDLPICYERECELPKIDVHLVPDRKKDQYKVGEVLKFSCKPGFTIVGPNSVQCYHFGLSPDLPICKEQVQSCGPPPELLNGNVKEKTKEEYGHSEVVEYYCNPRFLMKGPNKIQCVDGEWTTLPVCIVEESTCGDIPELEHGWAQLSSPPYYYGDSVEFNCSESFTMIGHRSITCIHGVWTQLPQCVAIDKLKKCKSSNLIILEEHLKNKKEFDHNSNIRYRCRGKEGWIHTVCINGRWDPEVNCSMAQIQLCPPPPQIPNSHNMTTTLNYRDGEKVSVLCQENYLIQEGEEITCKDGRWQSIPLCVEKIPCSQPPQIEHGTINSSRSSQESYAHGTKLSYTCEGGFRISEENETTCYMGKWSSPPQCEGLPCKSPPEISHGVVAHMSDSYQYGEEVTYKCFEGFGIDGPAIAKCLGEKWSHPPSCIKTDCLSLPSFENAIPMGEKKDVYKAGEQVTYTCATYYKMDGASNVTCINSRWTGRPTCRDTSCVNPPTVQNAYIVSRQMSKYPSGERVRYQCRSPYEMFGDEEVMCLNGNWTEPPQCKDSTGKCGPPPPIDNGDITSFPLSVYAPASSVEYQCQNLYQLEGNKRITCRNGQWSEPPKCLHPCVISREIMENYNIALRWTAKQKLYSRTGESVEFVCKRGYRLSSRSHTLRTTCWDGKLEYPTCAKR
# Experiments:
# Experiment in all cases: glycan array binding signal (z-score within array); higher = stronger binding
# Conditions in all cases: glycan notation: IUPAC condensed, linker removed
# [1] = target: Fuc(a1-2)Gal(b1-3)GalNAc(b1-3)Gal
# Method in brief: (§1)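 The Consortium for Functional Glycomics database supplied 3228 glycan arrays, of which those lacking an available protein sequence were dropped. The binding signal, a within-array Z-score, was averaged across arrays of the same protein sequence and across linkers. Negative scores can be read as non-binding.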
# [2] = target: Fuc(a1-2)[Gal(a1-3)]Gal(b1-4)Glc
# Method in brief: as §1
# [3] = target: Fuc(a1-2)[GalNAc(b1-3)]Gal
# Method in brief: as §1
# [4] = target: Fuc(a1-3)[Gal3S(b1-4)]GlcNAc6S
# Method in brief: as §1
# Gal(a1-3)Gal(b1-4)Glc = target: Gal(a1-3)Gal(b1-4)Glc
# Method in brief: as §1
# [5] = target: Gal(a1-3)Gal(b1-4)[Fuc(a1-3)]GlcNAc
# Method in brief: as §1
# [6] = target: Gal(b1-3)[GlcNAc(b1-6)]GalNAc
# Method in brief: as §1
# Gal(b1-4)Glc6S = target: Gal(b1-4)Glc6S
# Method in brief: as §1
# [7] = target: Gal(b1-4)GlcNAc(b1-3)Gal(b1-4)GlcNAc
# Method in brief: as §1
# [8] = target: Gal3S(b1-4)[Fuc(a1-3)]Glc
# Method in brief: as §1
# Gal3S4S(b1-4)GlcNAc = target: Gal3S4S(b1-4)GlcNAc
# Method in brief: as §1
# Gal3S6S(b1-4)GlcNAc6S = target: Gal3S6S(b1-4)GlcNAc6S
# Method in brief: as §1
# Gal6S(b1-4)GlcNAc6S = target: Gal6S(b1-4)GlcNAc6S
# Method in brief: as §1
# Man(a1-3)[Man(a1-6)]Man = target: Man(a1-3)[Man(a1-6)]Man
# Method in brief: as §1
# [9] = target: Man(a1-3)[Man(a1-6)]Man(b1-4)GlcNAc(b1-4)GlcNAc
# Method in brief: as §1
# [10] = target: Neu5Ac(a2-3)Gal(b1-3)GalNAc6S
# Method in brief: as §1
# [11] = target: Neu5Ac(a2-3)Gal(b1-3)GlcNAc6S
# Method in brief: as §1
# [12] = target: Neu5Ac(a2-3)Gal(b1-4)GlcNAc6S
# Method in brief: as §1
# [13] = target: Neu5Ac(b2-6)Gal(b1-4)GlcNAc
# Method in brief: as §1
# [14] = target: Neu5Gc(a2-3)Gal(b1-4)[Fuc(a1-3)]GlcNAc
# Method in brief: as §1
# [15] = target: Neu5Gc(a2-6)Gal(b1-4)GlcNAc
# Method in brief: as §1
# [16] = target: Fuc(a1-2)Gal(b1-3)GalNAc(b1-3)Gal(a1-4)Gal(b1-4)Glc
# Method in brief: as §1
# Fuc(a1-2)Gal(b1-4)GlcNAc = target: Fuc(a1-2)Gal(b1-4)GlcNAc
# Method in brief: as §1
# Fuc(a1-2)[Gal(a1-3)]Gal = target: Fuc(a1-2)[Gal(a1-3)]Gal
# Method in brief: as §1
# [17] = target: Fuc(a1-3)[Gal(b1-4)]Glc6S
# Method in brief: as §1
# [18] = target: Gal(a1-3)[Gal(a1-4)]Gal(b1-4)GlcNAc
# Method in brief: as §1
# Gal(a1-4)Gal(b1-4)GlcNAc = target: Gal(a1-4)Gal(b1-4)GlcNAc
# Method in brief: as §1
# [19] = target: Gal(b1-4)GlcNAc(b1-3)Gal(b1-4)Glc
# Method in brief: as §1
# [20] = target: Gal(b1-4)GlcNAc(b1-3)[Gal(b1-4)GlcNAc(b1-6)]Gal(b1-4)GlcNAc
# Method in brief: as §1
# [21] = target: Gal(b1-4)GlcNAc(b1-6)Gal(b1-4)GlcNAc
# Method in brief: as §1
# [22] = target: Gal(b1-4)GlcNAc(b1-6)[Gal(b1-3)]GalNAc
# Method in brief: as §1
# Gal6S(b1-4)Glc6S = target: Gal6S(b1-4)Glc6S
# Method in brief: as §1
# [23] = target: GlcNAc(a1-3)Gal(b1-4)GlcNAc
# Method in brief: as §1
# GlcNAc(b1-3)Man = target: GlcNAc(b1-3)Man
# Method in brief: as §1
# [24] = target: GlcNAc(b1-3)[GlcNAc(b1-6)]GalNAc
# Method in brief: as §1
# [25] = target: GlcNAc(b1-4)Gal(b1-4)GlcNAc
# Method in brief: as §1
# [26] = target: GlcNAc(b1-4)GlcNAc(b1-4)GlcNAc(b1-4)GlcNAc(b1-4)GlcNAc(b1-4)GlcNAc
# Method in brief: as §1
# Kdn(a2-3)Gal(b1-3)GlcNAc = target: Kdn(a2-3)Gal(b1-3)GlcNAc
# Method in brief: as §1
# [27] = target: Man(a1-2)Man(a1-3)[Man(a1-2)Man(a1-6)]Man
# Method in brief: as §1
# Man(b1-4)GlcNAc = target: Man(b1-4)GlcNAc
# Method in brief: as §1
# [28] = target: Neu5Ac(a2-3)Gal(b1-4)GlcNAc(b1-2)Man(a1-3)[Neu5Ac(a2-6)Gal(b1-4)GlcNAc(b1-2)Man(a1-6)]Man(b1-4)GlcNAc(b1-4)GlcNAc
# Method in brief: as §1
# [29] = target: Neu5Ac(a2-6)Gal(b1-4)GlcNAc(b1-2)Man(a1-3)[Neu5Ac(a2-6)Gal(b1-4)GlcNAc(b1-2)Man(a1-6)]Man(b1-4)GlcNAc(b1-4)GlcNAc
# Method in brief: as §1
# Neu5Gc(a2-3)Gal(b1-4)Glc = target: Neu5Gc(a2-3)Gal(b1-4)Glc
# Method in brief: as §1
# Neu5Gc(a2-6)GalNAc = target: Neu5Gc(a2-6)GalNAc
# Method in brief: as §1
binder,measurement,setting,value
B1,glycan array binding signal (z-score),[1],-0.611
same,glycan array binding signal (z-score),[2],-1.02
same,glycan array binding signal (z-score),[3],0.344
same,glycan array binding signal (z-score),[4],4.13
same,glycan array binding signal (z-score),Gal(a1-3)Gal(b1-4)Glc,-1.04
same,glycan array binding signal (z-score),[5],0.315
same,glycan array binding signal (z-score),[6],-0.568
same,glycan array binding signal (z-score),Gal(b1-4)Glc6S,0.905
same,glycan array binding signal (z-score),[7],-0.321
same,glycan array binding signal (z-score),[8],-0.54
same,glycan array binding signal (z-score),Gal3S4S(b1-4)GlcNAc,3.63
same,glycan array binding signal (z-score),Gal3S6S(b1-4)GlcNAc6S,5.67
same,glycan array binding signal (z-score),Gal6S(b1-4)GlcNAc6S,0.505
same,glycan array binding signal (z-score),Man(a1-3)[Man(a1-6)]Man,-1.04
same,glycan array binding signal (z-score),[9],-0.305
same,glycan array binding signal (z-score),[10],2.88
same,glycan array binding signal (z-score),[11],1.73
same,glycan array binding signal (z-score),[12],2.96
same,glycan array binding signal (z-score),[13],-0.955
same,glycan array binding signal (z-score),[14],1.2
same,glycan array binding signal (z-score),[15],0.325
B2,glycan array binding signal (z-score),[1],3.46
same,glycan array binding signal (z-score),[16],0.586
same,glycan array binding signal (z-score),Fuc(a1-2)Gal(b1-4)GlcNAc,3.15
same,glycan array binding signal (z-score),Fuc(a1-2)[Gal(a1-3)]Gal,-0.294
same,glycan array binding signal (z-score),[3],3.61
same,glycan array binding signal (z-score),[17],-0.418
same,glycan array binding signal (z-score),[18],-0.355
same,glycan array binding signal (z-score),Gal(a1-4)Gal(b1-4)GlcNAc,-0.467
same,glycan array binding signal (z-score),[6],-0.403
same,glycan array binding signal (z-score),[19],-0.248
same,glycan array binding signal (z-score),[20],-0.173
same,glycan array binding signal (z-score),[21],-0.316
same,glycan array binding signal (z-score),[22],-0.537
same,glycan array binding signal (z-score),Gal3S4S(b1-4)GlcNAc,-0.168
same,glycan array binding signal (z-score),Gal3S6S(b1-4)GlcNAc6S,11.8
same,glycan array binding signal (z-score),Gal6S(b1-4)Glc6S,0.498
same,glycan array binding signal (z-score),[23],-0.015
same,glycan array binding signal (z-score),GlcNAc(b1-3)Man,2.51
same,glycan array binding signal (z-score),[24],1
same,glycan array binding signal (z-score),[25],0.172
same,glycan array binding signal (z-score),[26],-0.101
same,glycan array binding signal (z-score),Kdn(a2-3)Gal(b1-3)GlcNAc,1.99
same,glycan array binding signal (z-score),[27],0.253
same,glycan array binding signal (z-score),Man(b1-4)GlcNAc,-0.282
same,glycan array binding signal (z-score),[10],-0.221
same,glycan array binding signal (z-score),[28],0.231
same,glycan array binding signal (z-score),[29],-0.439
same,glycan array binding signal (z-score),Neu5Gc(a2-3)Gal(b1-4)Glc,-0.053
same,glycan array binding signal (z-score),Neu5Gc(a2-6)GalNAc,-0.411
